Assay results: PubChem BioAssay AID1211 (NMMLSC, 2008)
Activity calls are given as the source filed them. No rule for the calls is given here.

Molecular target: Estrogen receptor (Homo sapiens) (UniProt P03372)
Assay: displacement of fluorescent estrogen from ERalpha – cell-based, Cos7 ERalpha-GFP, flow cytometry, primary screen (AID 1211);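 also: 0% = DMSO vehicle wells and 100% = no E2-Alexa633 signal left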
Details: fluorescent ligand competition, stronger effect = higher value

Chain of Estrogen receptor (Homo sapiens) (P03372 whole entry, looked up): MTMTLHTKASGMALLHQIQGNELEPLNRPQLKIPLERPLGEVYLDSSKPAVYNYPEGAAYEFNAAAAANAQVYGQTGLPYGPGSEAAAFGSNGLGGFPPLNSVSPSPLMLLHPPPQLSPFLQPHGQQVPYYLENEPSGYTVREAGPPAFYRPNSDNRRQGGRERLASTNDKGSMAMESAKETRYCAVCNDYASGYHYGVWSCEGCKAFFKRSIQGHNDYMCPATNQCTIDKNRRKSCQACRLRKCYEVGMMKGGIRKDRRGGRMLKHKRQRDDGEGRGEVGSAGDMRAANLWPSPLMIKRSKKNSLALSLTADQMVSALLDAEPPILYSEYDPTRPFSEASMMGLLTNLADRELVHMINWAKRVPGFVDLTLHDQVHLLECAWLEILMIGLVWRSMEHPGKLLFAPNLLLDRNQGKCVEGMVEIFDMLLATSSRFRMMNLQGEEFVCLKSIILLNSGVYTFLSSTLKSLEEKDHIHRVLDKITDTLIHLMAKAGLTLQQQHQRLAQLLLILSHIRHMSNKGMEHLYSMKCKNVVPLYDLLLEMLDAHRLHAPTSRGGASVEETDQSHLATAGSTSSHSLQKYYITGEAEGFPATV

Compound | inhibition of ligand binding (at 10 µM) | inhibition of ligand binding (binding inhibition, at 0.1 µM)
O=C(NCc1ccco1)c1cc2ccc(O)cc2oc1=O | 5% (inactive) | 46%
O=S(=O)(/N=C(/Sc1ccccc1)c1ccccc1)c1ccccc1 | 0% (inactive) | 24%
O=c1oc2ccccc2n1CCn1c2ccccc2c2nc3ccccc3nc21 | 27% (inactive) | 28%
CSC1=N/C(=C\c2ccc(Br)o2)C(=O)S1 | 12% (inactive) | 13%
CN=c1scc(C)n1/N=C/c1ccc(O)cc1O | 0% (inactive) | 3%
Cc1ccc(Oc2cc(N3CCOCC3)nc(-c3ccccc3)n2)cc1 | 13% (active) | 66%
NC(=O)c1ccsc1NC(=O)COC(=O)Cc1ccsc1 | 37% (inactive) | 29%
O=C(CSc1nnnn1-c1ccccc1)Nc1nsc(-c2ccc(Cl)cc2)n1 | 47% (inactive) | 8%
COc1ccc2[nH]c3c(c2c1)CCn1c-3nc2ccccc2c1=O | 25% (inactive) | 36%
COc1ccccc1C(=O)Nc1nc(-c2cccs2)c(NC(C)=O)s1 | 29% (inactive) | 25%
O=C(Oc1ccc(-c2cnc3ccccc3n2)cc1)c1ccc(Br)o1 | 58% (inactive) | 1%
Oc1c(Cl)cc(Cl)cc1Sc1cc(Cl)cc(Cl)c1O | 37% (inactive) | 28%
CC(=O)c1ccc(NC(=S)N2CCC(O)CC2)cc1 | 30% (inactive) | 23%
CCOc1[nH]c(/N=C/c2ccco2)c(C#N)c1C#N | 21% (inactive) | 9%
Cc1cs/c(=N\N=C\c2ccc(O)cc2)n1Cc1ccco1 | 51% (inactive) | 55%
Cc1nnc(Oc2ccccc2F)c2ccccc12 | 36% (inactive) | 57%
COc1cccc(NC(=O)CSc2nc3ccccc3c3nc4ccccc4n23)c1 | 51% (inactive) | 56%
CSc1ccccc1NC(=O)c1noc2c1CCC2 | 56% (inactive) | 26%
C=CCn1c(SCC(=O)NC(=O)NCc2ccco2)nc2sc(CC)cc2c1=O | 10% (inactive) | 3%
CC1(C)CC(=O)C2=C(C1)OC(c1ccc(O)cc1)C(C#N)=C2N (stereo unspecified) | 34% (inactive) | 5%
Cc1ccc(C(=O)Nc2nc(-c3cccnc3)cs2)o1 | 29% (inactive) | 20%
C/C=C/COC(=O)c1[nH]c2c(c1C)C(=O)CC(c1ccco1)C2 (stereo unspecified) | 29% (inactive) | 27%

Compound | inhibition of ligand binding (at 10 µM) | inhibition of ligand binding (binding inhibition, at 0.1 µM)
C/C(N)=C(/C#N)C(=O)CSc1nnnn1-c1ccc(C)cc1 | 9% (inactive) | 14%
c1ccc(Cc2nnc3sc(-c4ccco4)nn23)cc1 | 34% (inactive) | 12%
Clc1ccc2nc(-c3ccccn3)c(Nc3ccc4c(c3)OCO4)n2c1 | 42% (inactive) | 9%
Cc1cc(=O)[nH]c(SCC(=O)NCc2ccco2)n1 | 19% (inactive) | 8%
Oc1ccccc1C1=Nc2ccccc2N=C(c2cccs2)C1 | 1% (inactive) | 54%
CCc1ccc(-c2nn(-c3ccccc3)cc2CSC(=N)N)cc1 | 22% (inactive) | 45%
CCn1c(SCC(=O)Nc2cccc(F)c2)nnc1-c1cc2cc(Br)ccc2o1 | 26% (inactive) | 35%
O=C(Nc1ccc2oc(-c3ccccc3F)nc2c1)c1cncc(Br)c1 | 41% (inactive) | 38%
CNc1nnc(-c2cc3cc(Cl)ccc3oc2=O)s1 | 29% (inactive) | 58%
Cn1nnnc1SCC(=O)Nc1nc(-c2ccccc2)c(-c2ccccc2)o1 | 45% (inactive) | 7%
CCOC(=O)c1c(C)oc2c1c(C=NC1CCS(=O)(=O)C1)c(O)c1ccccc12 (stereo unspecified) | 29% (inactive) | 43%
Cc1ccc(OCCN2CCN(CC(O)Cn3c4ccccc4c4ccccc43)CC2)cc1 (stereo unspecified) | 37% (inactive) | 33%
COC(=O)c1ccc(CC(=O)c2ccc(O)cc2O)o1 | 32% (inactive) | 9%
CCOc1ccc2nc(NC(=O)CCC(=O)c3cccs3)sc2c1 | 13% (inactive) | 17%
Nc1ccc2oc(-c3ccc4nc[nH]c4c3)nc2c1 | 31% (inactive) | 55%
COc1cc(C(=O)Nc2nnc(-c3sccc3C)s2)cc(OC)c1OC | 2% (active) | 75%
COc1cccc2c1NC(C(=O)O)C1CC=CC21 (stereo unspecified) | 38% (inactive) | 9%
Cc1nn(-c2ccccc2)c(C)c1NC(=O)Cc1cccs1 | 11% (inactive) | 35%
NC(=O)c1cccc2c1C(=O)N(C1CCCCC1)C2 | 26% (inactive) | 39%
COC(=O)c1c(-c2ccncc2)csc1NC(=O)c1ccoc1C | 41% (inactive) | 25%
COc1cc(C(C#N)N2N=C(c3ccccc3)CC2c2ccccc2)ccc1O (stereo unspecified) | 3% (inactive) | 3%
Cc1cc([N+](=O)[O-])c2c(c1C)C1C=CCC1C(c1ccccn1)N2 (stereo unspecified) | 72% (active) | 10%

Compound | inhibition of ligand binding (at 10 µM) | inhibition of ligand binding (binding inhibition, at 0.1 µM)
Cc1cc(-c2nn3c(-c4ccccc4)nnc3s2)c2ccccc2n1 | 23% (inactive) | 24%
O=C1N/C(=C\c2ccc(O)cc2)C(=O)c2ccccc21 | 30% (inactive) | 14%
Cc1ccc(-c2nn3c(C)nnc3s2)cc1NC(=O)COc1ccc(Cl)cc1 | 38% (inactive) | 42%
O=C(CSc1nnc(-c2ccc(OC(F)F)cc2)o1)NC(=O)NCc1ccco1 | 34% (inactive) | 26%
C1CCC(c2nn3c(-c4n[nH]c5c4CCC5)nnc3s2)CC1 | 20% (inactive) | 5%
Cc1ccc(-n2c(SCC(=O)NNC(=S)Nc3ccccc3)nc3ccccc3c2=O)cc1 | 37% (inactive) | 44%
CN1C(=O)CC(C(=O)O)SC1=Nc1cc(Cl)c(O)c(Cl)c1 (stereo unspecified) | 17% (inactive) | 51%
Brc1cc2c(cc1C1Nc3ccccc3C3C=CCC31)OCO2 (stereo unspecified) | 0% (inactive) | 14%
CCOC(=O)Cc1cc(=O)n2[nH]c(-c3ccc(C)cc3)cc2n1 | 0% (inactive) | 25%
COc1ccc(OC)c(/C=N/c2oc(-c3ccco3)c(-c3ccco3)c2C#N)c1 | 25% (inactive) | 19%
COc1ccc(Cc2nnc(NC(=O)Cc3cccs3)s2)cc1 | 47% (inactive) | 47%
Cn1c(C(=O)Nc2ccc3c(c2)OCO3)cc2c(=O)n(C)c3ccccc3c21 | 26% (inactive) | 15%
Cc1cc(=O)oc2c(CN3CCC(C)CC3)c(O)c(Cl)cc12 | 10% (inactive) | 6%
Cc1ccc(C(=O)N/N=C/c2ccc([N+](=O)[O-])s2)cc1 | 40% (active) | 73%
O=C(O)C1Nc2c(O)cc(Cl)c([N+](=O)[O-])c2C2C=CCC12 (stereo unspecified) | 50% (inactive) | 20%
NNc1nc2sc3c(c2c(=O)[nH]1)CCc1ccccc1-3 | 55% (inactive) | 28%
O=C(Cc1cccs1)Nc1ccc(S(=O)(=O)N2CCCCC2)cc1 | 32% (inactive) | 22%
O=S(=O)(NCCc1csc(-c2cccnc2)n1)c1ccc(Cl)s1 | 72% (active) | 35%
CN1C(=O)CSc2ccc(NC(=O)N3CCC(N4CCCCC4)CC3)cc21 | 57% (inactive) | 1%
Cc1ccc(S(=O)(=O)Cc2ccc(C(=O)N3CCc4ccccc4C3)o2)cc1 | 54% (inactive) | 57%
Cc1ccc(-c2csc(NC(=O)c3ccno3)n2)cc1 | 60% (inactive) | 29%
Cc1ccc(/C=c2\sc3nc(-c4ccco4)nn3c2=O)o1 | 37% (inactive) | 26%

Compound | inhibition of ligand binding (at 10 µM) | inhibition of ligand binding (binding inhibition, at 0.1 µM)
O=C(CSc1ccc(Cl)cc1)c1ccco1 | 42% (inactive) | 65%
COc1cccc(C(=O)NC2CCN(C(=O)N3c4ccccc4Sc4ccccc43)CC2)c1 | 60% (inactive) | 13%
CC(=O)Nc1ccc(N=Cc2nc(-c3ccc(C)cc3)oc2O)cc1 | 29% (inactive) | 60%
O=C(Nc1ccccc1[N+](=O)[O-])C1=C(O)CCn2c1nc1ccccc12 | 20% (inactive) | 37%
O=C(Nc1cnn(C23CC4CC(CC(C4)C2)C3)c1)c1cnn2c(C(F)(F)F)cc(-c3ccco3)nc12 | 48% (inactive) | 25%
CCn1c(=NC(=O)c2ccc(N3C(=O)CCC3=O)cc2)sc2c(OC)ccc(OC)c21 | 66% (active) | 32%
Cc1ccc(C(=O)CSC2=C(C#N)C(c3ccco3)CC(=O)N2)c(C)c1 (stereo unspecified) | 49% (inactive) | 53%
COc1cc(/C=N/N2CCN(C3c4ccccc4-c4ccccc43)CC2)ccc1O | 36% (inactive) | 15%
Cc1cc(-c2ccccc2)nc2cc(C(N)=O)nn12 | 42% (inactive) | 5%
Cc1cc2oc(=O)cc(COC(=O)c3n[nH]c4ccccc34)c2cc1C | 53% (inactive) | 20%
Cc1cc(-c2nnc3sc(-c4ccc(Cl)cc4Cl)nn23)n[nH]1 | 27% (inactive) | 53%
O=c1c2c([nH]c3ccccc13)C(=C1CCCC1)CC2 | 0% (inactive) | 36%
COC(=O)C1=C(O)/C(=C\c2ccc(CNC(=O)C(=O)Nc3ccc(C)c(C)c3)o2)N=C1C | 32% (inactive) | 31%
C=CCn1c(=O)c(C#N)cc2c(=O)n3ccccc3nc21 | 38% (inactive) | 42%
O=C1C2C3C=CC(C3)C2C(=O)N1c1cccc2cccnc12 (stereo unspecified) | 4% (inactive) | 57%
Cc1nnc(NC(=O)Cc2cccs2)s1 | 44% (inactive) | 42%
CCC1(C)NC(=O)N(CC(=O)Nc2sc3c(c2C(N)=O)CCC3)C1=O (stereo unspecified) | 15% (inactive) | 16%
Cn1nc([N+](=O)[O-])c2c(-c3nc4ccccc4s3)c(N)n(C3CCCCC3)c2c1=O | 30% (inactive) | 18%
COc1ccccc1-c1nnc2sc(-c3cnccn3)nn12 | 52% (inactive) | 3%
Cc1ccc(-n2nnnc2SCC(=O)Nc2ccc3c(c2)COC3=O)cc1C | 27% (inactive) | 9%
O=c1nc2s/c(=C\c3ccco3)c(=O)n2nc1Cc1ccc(F)cc1 | 32% (inactive) | 61%
COc1ccccc1-c1nnc2n1N=C(c1ccc(O)c(O)c1)CS2 | 46% (inactive) | 10%
